# From the supplement of paper PMC12282887
# ± gives the standard deviation of the averaged measurements.
# Key:
# Assay in all cases: promoter activity interaction Z-score (Lux/OD deviation from empty-vector control); higher = stronger promoter induction by the compound
# [1] = test system: E. coli BW25113 acrABp lux reporter
# Method in brief: (§1)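 Wild-type E. coli BW25113 and three single-gene deletion strains, each carrying a low-copy luxCDABE promoter reporter, were grown at 37°C in 40 µl LB Lennox per well of a 384-well plate. Every compound was applied at four 1:2 dilutions in biological duplicates, and OD600 and luminescence were read every 30 min for 12 h. Integration covered 0–8 h for wild type and 1–9 h for deletion strains, and wells under 10% of the median growth value were removed. Scores are Z-transformed residuals of growth-normalised luminescence fitted against a control.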
# [2] = test system: E. coli BW25113 micFp lux reporter
# Method in brief: as §1
# [3] = test system: E. coli BW25113 ompFp lux reporter
# Method in brief: as §1
# [4] = test system: E. coli BW25113 robp lux reporter
# Method in brief: as §1
# [5] = test system: E. coli BW25113 soxSp lux reporter
# Method in brief: as §1
# [6] = test system: E. coli BW25113 tolCp lux reporter
# Method in brief: as §1
# [7] = 2.6 µg/ml, genetic background: wild type
# [8] = 2.6 µg/ml, genetic background: ΔmarA
# [9] = 2.6 µg/ml, genetic background: Δrob
# [10] = 2.6 µg/ml, genetic background: ΔsoxS
# [11] = 5.3 µg/ml, genetic background: wild type
# [12] = 5.3 µg/ml, genetic background: ΔmarA
# [13] = 5.3 µg/ml, genetic background: Δrob
# [14] = 5.3 µg/ml, genetic background: ΔsoxS
# [15] = 10.6 µg/ml, genetic background: wild type
# [16] = 10.6 µg/ml, genetic background: ΔmarA
# [17] = 10.6 µg/ml, genetic background: Δrob
# [18] = 10.6 µg/ml, genetic background: ΔsoxS
# [19] = 21.1 µg/ml, genetic background: wild type
# [20] = 21.1 µg/ml, genetic background: ΔmarA
# [21] = 21.1 µg/ml, genetic background: Δrob
# [22] = 21.1 µg/ml, genetic background: ΔsoxS
structure (smiles),measurement,setting,value
CC(=O)N[C@H]1[C@@H](O[C@@H]2O[C@H](CC(O)[C@H]3O[C@@H](n4ccc(=O)[nH]c4=O)[C@H](O)[C@@H]3O)[C@H](O)[C@H](O)[C@H]2NC(=O)/C=C/CC(C)C)O[C@H](CO)[C@@H](N)[C@@H]1O (stereo partly specified) [Tunicamycin],promoter activity interaction Z-score,[1]; [7],0.13 ± 0.29
same,promoter activity interaction Z-score,[1]; [8],-0.0876 ± 0.12
same,promoter activity interaction Z-score,[1]; [9],-0.143 ± 0.18
same,promoter activity interaction Z-score,[1]; [10],-0.217 ± 0.36
same,promoter activity interaction Z-score,[1]; [11],-0.0561 ± 0.2
same,promoter activity interaction Z-score,[1]; [12],-0.914 ± 0.2
same,promoter activity interaction Z-score,[1]; [13],-0.22 ± 0.25
same,promoter activity interaction Z-score,[1]; [14],-0.179 ± 0.21
same,promoter activity interaction Z-score,[1]; [15],0.0358 ± 0.052
same,promoter activity interaction Z-score,[1]; [16],0.615 ± 0.22
same,promoter activity interaction Z-score,[1]; [17],-0.243 ± 0.0041
same,promoter activity interaction Z-score,[1]; [18],-0.426 ± 0.35
same,promoter activity interaction Z-score,[1]; [19],-0.24 ± 0.063
same,promoter activity interaction Z-score,[1]; [20],-0.0177 ± 0.64
same,promoter activity interaction Z-score,[1]; [21],-0.332 ± 0.11
same,promoter activity interaction Z-score,[1]; [22],-0.769 ± 0.066
same,promoter activity interaction Z-score,[2]; [7],0.395 ± 0.012
same,promoter activity interaction Z-score,[2]; [8],0.0327 ± 0.17
same,promoter activity interaction Z-score,[2]; [9],0.0339 ± 0.11
same,promoter activity interaction Z-score,[2]; [10],0.164 ± 0.031
same,promoter activity interaction Z-score,[2]; [11],0.157 ± 0.33
same,promoter activity interaction Z-score,[2]; [12],-0.0548 ± 0.095
same,promoter activity interaction Z-score,[2]; [13],0.115 ± 0.13
same,promoter activity interaction Z-score,[2]; [14],-0.136 ± 0.086
same,promoter activity interaction Z-score,[2]; [15],-0.104 ± 0.25
same,promoter activity interaction Z-score,[2]; [16],0.0656 ± 0.17
same,promoter activity interaction Z-score,[2]; [17],0.0163 ± 0.13
same,promoter activity interaction Z-score,[2]; [18],-0.276 ± 0.12
same,promoter activity interaction Z-score,[2]; [19],-0.663 ± 0.012
same,promoter activity interaction Z-score,[2]; [20],-0.0908 ± 0.024
same,promoter activity interaction Z-score,[2]; [21],-0.359 ± 0.073
same,promoter activity interaction Z-score,[2]; [22],-0.569 ± 0.028
same,promoter activity interaction Z-score,[3]; [7],-0.448 ± 0.043
same,promoter activity interaction Z-score,[3]; [8],-0.515 ± 0.43
same,promoter activity interaction Z-score,[3]; [9],-0.684 ± 0.075
same,promoter activity interaction Z-score,[3]; [10],-0.00783 ± 0.5
same,promoter activity interaction Z-score,[3]; [11],-0.405 ± 0.21
same,promoter activity interaction Z-score,[3]; [12],-0.484 ± 1.3
same,promoter activity interaction Z-score,[3]; [13],-0.656 ± 0.73
same,promoter activity interaction Z-score,[3]; [14],0.307 ± 0.49
same,promoter activity interaction Z-score,[3]; [15],-0.305 ± 0.016
same,promoter activity interaction Z-score,[3]; [16],-0.602 ± 0.0081
same,promoter activity interaction Z-score,[3]; [17],-0.783 ± 0.28
same,promoter activity interaction Z-score,[3]; [18],-0.819 ± 0.56
same,promoter activity interaction Z-score,[3]; [19],-0.675 ± 0.34
same,promoter activity interaction Z-score,[3]; [20],-0.947 ± 0.57
same,promoter activity interaction Z-score,[3]; [21],-0.245 ± 0.018
same,promoter activity interaction Z-score,[3]; [22],-1.09 ± 0.71
same,promoter activity interaction Z-score,[4]; [7],-0.274 ± 0.39
same,promoter activity interaction Z-score,[4]; [8],-0.38 ± 0.41
same,promoter activity interaction Z-score,[4]; [9],-0.03 ± 0.92
same,promoter activity interaction Z-score,[4]; [10],-0.268 ± 0.31
same,promoter activity interaction Z-score,[4]; [11],0.0974 ± 0.18
same,promoter activity interaction Z-score,[4]; [12],-1.07 ± 0.12
same,promoter activity interaction Z-score,[4]; [13],0.0652 ± 0.47
same,promoter activity interaction Z-score,[4]; [14],0.323 ± 0.16
same,promoter activity interaction Z-score,[4]; [15],-0.167 ± 0.13
same,promoter activity interaction Z-score,[4]; [16],-0.402 ± 0.074
same,promoter activity interaction Z-score,[4]; [17],-0.108 ± 0.64
same,promoter activity interaction Z-score,[4]; [18],-0.846 ± 0.13
same,promoter activity interaction Z-score,[4]; [19],-0.06 ± 0.16
same,promoter activity interaction Z-score,[4]; [20],0.217 ± 0.25
same,promoter activity interaction Z-score,[4]; [21],-0.865 ± 0.29
same,promoter activity interaction Z-score,[4]; [22],-1.32 ± 0.15
same,promoter activity interaction Z-score,[5]; [7],-0.153 ± 0.24
same,promoter activity interaction Z-score,[5]; [8],-0.163 ± 0.076
same,promoter activity interaction Z-score,[5]; [9],-0.181 ± 0.11
same,promoter activity interaction Z-score,[5]; [10],-0.281 ± 0.17
same,promoter activity interaction Z-score,[5]; [11],-0.207 ± 0.12
same,promoter activity interaction Z-score,[5]; [12],-0.432 ± 0.03
same,promoter activity interaction Z-score,[5]; [13],-0.396 ± 0.41
same,promoter activity interaction Z-score,[5]; [14],-0.473 ± 0.0061
same,promoter activity interaction Z-score,[5]; [15],-0.362 ± 0.15
same,promoter activity interaction Z-score,[5]; [16],-0.417 ± 0.065
same,promoter activity interaction Z-score,[5]; [17],-0.286 ± 0.13
same,promoter activity interaction Z-score,[5]; [18],-0.66 ± 0.33
same,promoter activity interaction Z-score,[5]; [19],-0.651 ± 0.052
same,promoter activity interaction Z-score,[5]; [20],-0.805 ± 0.022
same,promoter activity interaction Z-score,[5]; [21],-0.856 ± 0.24
same,promoter activity interaction Z-score,[5]; [22],-1.4 ± 0.29
same,promoter activity interaction Z-score,[6]; [7],0.117 ± 0.23
same,promoter activity interaction Z-score,[6]; [8],0.186 ± 0.86
same,promoter activity interaction Z-score,[6]; [9],0.627 ± 0.57
same,promoter activity interaction Z-score,[6]; [10],-0.42 ± 1.2
same,promoter activity interaction Z-score,[6]; [11],0.292 ± 0.33
same,promoter activity interaction Z-score,[6]; [12],0.228 ± 1.2
same,promoter activity interaction Z-score,[6]; [13],0.351 ± 0.028
same,promoter activity interaction Z-score,[6]; [14],-0.0491 ± 0.37
same,promoter activity interaction Z-score,[6]; [15],0.145 ± 0.28
same,promoter activity interaction Z-score,[6]; [16],-0.36 ± 0.22
same,promoter activity interaction Z-score,[6]; [17],0.607 ± 0.47
same,promoter activity interaction Z-score,[6]; [18],-0.445 ± 0.3
same,promoter activity interaction Z-score,[6]; [19],0.0528 ± 0.23
same,promoter activity interaction Z-score,[6]; [20],-0.275 ± 0.55
same,promoter activity interaction Z-score,[6]; [21],-1.04 ± 0.42
same,promoter activity interaction Z-score,[6]; [22],-0.899 ± 0.71
